Measurements published in PubChem BioAssay (NCI).
Several values for one entry are separate records, joined by “and”; a condition that tells them apart may be missing. Equal values may be shown once. About 83,000 compounds went through this panel and 20% of them were active in at least one assay; those are over-represented in the sample as a whole.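 The endpoint reported here, percent growth, reads 100 for growth as untreated, 0 for no net growth and -100 for all cells dead.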 Activity calls are given as the source filed them.

What was measured:
Assay in all cases: NCI-60 one-dose screen, 48 h (100 = growth as untreated, 0 = no growth, -100 = all killed)
NCI-H23 lung = test system: NCI-H23 lung
NCI-H226 lung = test system: NCI-H226 lung
NCI-H322M lung = test system: NCI-H322M lung
HOP-62 NSCLC = test system: HOP-62 NSCLC
NCI-H460 lung = test system: NCI-H460 lung
NCI-H522 lung = test system: NCI-H522 lung
A549/ATCC NSCLC = test system: A549/ATCC NSCLC
786-0 renal = test system: 786-0 renal
Method: (§1) Cells are grown in 96 well plates and exposed to the test compound for 48 hours. Compounds are tested at a single concentration, which is 10^-5 M for most compounds. The reported endpoint is percent growth (GI% or GIPRCNT), where numbers from 0 - 100% represent growth inhibition, and numbers from -100% - 0 represent cell death. For example, a value of 40 represents 60% growth inhibition. A value of 0 means no net growth occurred over the course of the experiment. A value of -40 indicates 40% of cells at the beginning of the experiment died by the end of the experiment. A value of -100 means all cells are dead at the end of the experiment.
(§2) NCI-60 Human Tumor Cell Lines Screen was performed using the standard one-dose NCI protocol, which is described in more detail at https://dtp.cancer.gov/discovery_development/nci-60/default.htm.
(§3) Compounds with GIPRCNT values below 10 were considered active. Activity score was based on GIPRCNT using the following formula: […]
(§4) Score is 0 for GIPRCNT values of 100 or above, 50 for GIPRCNT values of 0, and 100 for GIPRCNT values of -100.

COLO 205 colon = test system: COLO 205 colon
Method: as §1, §2, §3, §4

DU-145 prostate = test system: DU-145 prostate
Method: as §1, §2, §3, §4

K-562 leukemia = test system: K-562 leukemia
Method: as §1, §2, §3, §4

MALME-3M melanoma = test system: MALME-3M melanoma
Method: as §1, §2, §3, §4

MDA-MB-231 breast = test system: MDA-MB-231 breast
Method: as §1, §2, §3, §4

RXF 393 renal = test system: RXF 393 renal
Method: as §1, §2, §3, §4

SF-268 CNS = test system: SF-268 CNS
Method: as §1, §2, §3, §4

SF-295 CNS = test system: SF-295 CNS
Method: as §1, §2, §3, §4

SF-539 CNS = test system: SF-539 CNS
Method: as §1, §2, §3, §4

UACC-257 melanoma = test system: UACC-257 melanoma
Method: as §1, §2, §3, §4

M14 melanoma = conditions: 10 µM
HOP-92 NSCLC = test system: HOP-92 NSCLC

## CC[C@@]1(O)C(=O)OCc2c1cc1n(c2=O)Cc2cc3c(CN(C)C)c(O)ccc3nc2-1
NCI-H23 lung; 10 µM
  growth: -15.6% (active) and 1.45% (active)
NCI-H226 lung; 10 µM
  growth: -48.3% (active) and -34.1% (active)
NCI-H322M lung; 10 µM
  growth: 3.52% (active) and -20.1% (active)
HOP-62 NSCLC; 10 µM
  growth: -7.57% (active) and -9.48% (active)
NCI-H460 lung; 10 µM
  growth: 2.05% (active) and -6.71% (active)
NCI-H522 lung; 10 µM
  growth: -57% (active)
A549/ATCC NSCLC; 10 µM
  growth: -30.7% (active) and 4.5% (active)
786-0 renal; 10 µM
  growth: 5.59% (active) and -13.2% (active)
COLO 205 colon; 10 µM
  growth: 9.58% (active)
DU-145 prostate; 10 µM
  growth: -18% (active)
K-562 leukemia; 10 µM
  growth: -22.7% (active)
MALME-3M melanoma; 10 µM
  growth: -11% (active) and -39.7% (active)
MDA-MB-231 breast; 10 µM
  growth: 35.9% (inactive) and 47.6% (inactive)
RXF 393 renal; 10 µM
  growth: -63.5% (active) and 11.3% (inactive)
SF-268 CNS; 10 µM
  growth: 6.03% (active) and 13.3% (inactive)
SF-295 CNS; 10 µM
  growth: -31.3% (active) and -15% (active)
SF-539 CNS; 10 µM
  growth: -19% (active) and -42.7% (active)
UACC-257 melanoma; 10 µM
  growth: -57.9% (active) and 5.98% (active)
M14 melanoma
  growth: -7.26% (active) and -31.9% (active)

## CN(Cc1cnc2nc(N)nc(N)c2n1)c1ccc(C(=O)N[C@@H](CCC(=O)O)C(=O)O)cc1
NCI-H23 lung; 2.5 µM
  growth: 20.9% (inactive)
NCI-H23 lung; 10 µM
  growth: 31.7% (inactive)
NCI-H226 lung; 2.5 µM
  growth: 39.6% (inactive)
NCI-H226 lung; 10 µM
  growth: 35.1% (inactive)
NCI-H322M lung; 2.5 µM
  growth: 53.6% (inactive)
NCI-H322M lung; 10 µM
  growth: 52.6% (inactive)
HOP-62 NSCLC; 2.5 µM
  growth: 30.6% (inactive)
HOP-62 NSCLC; 10 µM
  growth: 32.1% (inactive)
NCI-H460 lung; 2.5 µM
  growth: 23.5% (inactive)
NCI-H460 lung; 10 µM
  growth: 20.7% (inactive)
HOP-92 NSCLC; 2.5 µM
  growth: 32.6% (inactive)
HOP-92 NSCLC; 10 µM
  growth: 25.1% (inactive)
NCI-H522 lung; 2.5 µM
  growth: 47% (inactive)
NCI-H522 lung; 10 µM
  growth: 35.3% (inactive)
A549/ATCC NSCLC; 2.5 µM
  growth: 31% (inactive)
A549/ATCC NSCLC; 10 µM
  growth: 22.8% (inactive)
786-0 renal; 2.5 µM
  growth: 11.7% (inactive)
786-0 renal; 10 µM
  growth: 12.3% (inactive)
COLO 205 colon; 2.5 µM
  growth: 50.5% (inactive)
COLO 205 colon; 10 µM
  growth: 44.1% (inactive)
DU-145 prostate; 2.5 µM
  growth: 31.8% (inactive)
DU-145 prostate; 10 µM
  growth: 39.6% (inactive)
K-562 leukemia; 2.5 µM
  growth: 23.8% (inactive)
K-562 leukemia; 10 µM
  growth: 23.3% (inactive)
MALME-3M melanoma; 2.5 µM
  growth: 61.6% (inactive)
MALME-3M melanoma; 10 µM
  growth: 62% (inactive)
MDA-MB-231 breast; 2.5 µM
  growth: 71.1% (inactive)
MDA-MB-231 breast; 10 µM
  growth: 59.9% (inactive)
RXF 393 renal; 2.5 µM
  growth: 18.7% (inactive)
RXF 393 renal; 10 µM
  growth: 13% (inactive)
SF-268 CNS; 2.5 µM
  growth: 36.8% (inactive)
SF-268 CNS; 10 µM
  growth: 25.1% (inactive)
SF-295 CNS; 2.5 µM
  growth: 18.4% (inactive)
SF-295 CNS; 10 µM
  growth: 19.7% (inactive)
SF-539 CNS; 2.5 µM
  growth: -3.25% (active)
SF-539 CNS; 10 µM
  growth: -0.266% (active)
UACC-257 melanoma; 2.5 µM
  growth: 9.31% (active)
UACC-257 melanoma; 10 µM
  growth: 12% (inactive)

## CC/C(=C(\c1ccccc1)c1ccc(OCCN(C)C)cc1)c1ccccc1
NCI-H23 lung; 10 µM
  growth: 60.3% (inactive)
NCI-H23 lung; 12.5 µM
  growth: -47.7% (active)
NCI-H226 lung; 10 µM
  growth: 92.5% (inactive)
NCI-H226 lung; 12.5 µM
  growth: 51.3% (inactive)
NCI-H322M lung; 10 µM
  growth: 76% (inactive)
NCI-H322M lung; 12.5 µM
  growth: 11.7% (inactive)
HOP-62 NSCLC; 10 µM
  growth: 43.1% (inactive)
HOP-62 NSCLC; 12.5 µM
  growth: -91.2% (active)
NCI-H460 lung; 10 µM
  growth: 2.39% (active)
NCI-H460 lung; 12.5 µM
  growth: -66.8% (active)
HOP-92 NSCLC; 12.5 µM
  growth: 9.65% (active)
NCI-H522 lung; 10 µM
  growth: 46.6% (inactive)
NCI-H522 lung; 12.5 µM
  growth: -46.4% (active)
A549/ATCC NSCLC; 10 µM
  growth: 49.8% (inactive)
A549/ATCC NSCLC; 12.5 µM
  growth: -44.9% (active)
786-0 renal; 10 µM
  growth: -41% (active)
786-0 renal; 12.5 µM
  growth: -95.2% (active)
COLO 205 colon; 10 µM
  growth: -89% (active)
COLO 205 colon; 12.5 µM
  growth: -71.9% (active)
DU-145 prostate; 10 µM
  growth: 65.4% (inactive)
DU-145 prostate; 12.5 µM
  growth: 9.12% (active)
K-562 leukemia; 10 µM
  growth: 0.0322% (active)
K-562 leukemia; 12.5 µM
  growth: -38.6% (active)
MALME-3M melanoma; 10 µM
  growth: -67.5% (active)
MALME-3M melanoma; 12.5 µM
  growth: -95.7% (active)
MDA-MB-231 breast; 10 µM
  growth: 45.2% (inactive)
MDA-MB-231 breast; 12.5 µM
  growth: -26.4% (active)
RXF 393 renal; 10 µM
  growth: -22.4% (active)
RXF 393 renal; 12.5 µM
  growth: -56.8% (active)
SF-268 CNS; 10 µM
  growth: 56.7% (inactive)
SF-268 CNS; 12.5 µM
  growth: 32.4% (inactive)
SF-295 CNS; 10 µM
  growth: 40.2% (inactive)
SF-295 CNS; 12.5 µM
  growth: -68% (active)
SF-539 CNS; 12.5 µM
  growth: -95.2% (active)
UACC-257 melanoma; 10 µM
  growth: -64.3% (active)
UACC-257 melanoma; 12.5 µM
  growth: -34.3% (active)
M14 melanoma
  growth: -75% (active)

## COc1ccc2sc3cccc(NCCN(C)C)c3c(=O)c2c1
NCI-H23 lung; 10 µM
  growth: 60.9% (inactive) and 19.2% (inactive)
NCI-H226 lung; 10 µM
  growth: 59.2% (inactive) and 13.7% (inactive)
NCI-H322M lung; 10 µM
  growth: 41.2% (inactive) and 12.5% (inactive)
HOP-62 NSCLC; 10 µM
  growth: 48.4% (inactive) and -70.3% (active)
NCI-H460 lung; 10 µM
  growth: 21.5% (inactive) and -76.7% (active)
HOP-92 NSCLC; 10 µM
  growth: 24.9% (inactive) and -9.03% (active)
NCI-H522 lung; 10 µM
  growth: -20.9% (active)
A549/ATCC NSCLC; 10 µM
  growth: 25% (inactive) and -23.4% (active)
786-0 renal; 10 µM
  growth: 60% (inactive) and 1.78% (active)
COLO 205 colon; 10 µM
  growth: -17.3% (active) and -81.8% (active)
DU-145 prostate; 10 µM
  growth: 53.6% (inactive) and 14.8% (inactive)
K-562 leukemia; 10 µM
  growth: 17.2% (inactive) and -40.4% (active)
MALME-3M melanoma; 10 µM
  growth: 18.6% (inactive) and -90.3% (active)
MDA-MB-231 breast; 10 µM
  growth: 42.1% (inactive) and -72.9% (active)
RXF 393 renal; 10 µM
  growth: 59.7% (inactive) and -15.9% (active)
SF-268 CNS; 10 µM
  growth: 42.9% (inactive) and 12.4% (inactive)
SF-295 CNS; 10 µM
  growth: -16.7% (active) and -31.7% (active)
SF-539 CNS; 10 µM
  growth: 49.8% (inactive) and -8.1% (active)
UACC-257 melanoma; 10 µM
  growth: -83.3% (active)
M14 melanoma
  growth: 59.1% (inactive) and -84.9% (active)
